Consider 40 compounds from PubChem BioAssay (NCI).

This is part of a sample that, as a whole, favours compounds with a hit. Of some 83,000 tested, about 20% had one in any assay.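 Results are percent growth after 48 hours of single-concentration exposure. 100 means growth as in untreated cells, lower positive values show inhibition; negative values down to -100 show cell death.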 Values without a mark were called inactive. The source made the active and inactive calls.

In the assay the test system is SNB-75 CNS. Nature of the assay: NCI-60 one-dose screen, 48 h (100 = growth as untreated, 0 = no growth, -100 = all killed). The conditions noted are these: 10 µM unless noted. The procedure: Growth inhibition of the SNB-75 human tumor cell line is measured as a screen for anti-cancer activity. Cells are grown in 96 well plates and exposed to the test compound for 48 hours. Compounds are tested at a single concentration, which is 10^-5 M for most compounds. The reported endpoint is percent growth (GI% or GIPRCNT), where numbers from 0 - 100% represent growth inhibition, and numbers from -100% - 0 represent cell death. For example, a value of 40 represents 60% growth inhibition. A value of 0 means no net growth occurred over the course of the experiment. A value of -40 indicates 40% of cells at the beginning of the experiment died by the end of the experiment. A value of -100 means all cells are dead at the end of the experiment.
NCI-60 Human Tumor Cell Lines Screen was performed using the standard one-dose NCI protocol, which is described in more detail at https://dtp.cancer.gov/discovery_development/nci-60/default.htm.
Compounds with GIPRCNT values below 10 were considered active. Activity score was based on GIPRCNT using the following formula: […]
Score is 0 for GIPRCNT values of 100 or above, 50 for GIPRCNT values of 0, and 100 for GIPRCNT values of -100.
Regarding `CCCCCc1c(C)[nH]c(/C=C2\N=C(c3ccc[nH]3)C=C2Oc2ccccc2)c1C`, the growth was -62.1% [100 µM] (active).
On to `O=C(Nc1nc2ccc(OC(F)(F)F)cc2s1)c1ccc(F)cc1`, for which the growth is 73.7%.
For the compound `O=C(c1ccccc1)c1ccc(Oc2ccc([N+](=O)[O-])cc2[N+](=O)[O-])cc1`, the growth is 85.2%.
The result for `Cc1sc2nc(NCc3ccccc3)[nH]c(=O)c2c1C` reads 46.1%.
Regarding `CC12CCC3C(=CCc4cc(O)ccc43)C1CCC2=O` (stereo not given), the growth is 104%.
Consider `COC(=O)[C@H]1[C@H]2C[C@@H]3c4[nH]c5cc(OC)ccc5c4CCN3C[C@H]2C[C@@H](OC(=O)/C=C/c2cc(OC)c(OC)c(OC)c2)[C@@H]1OC`, for which the growth was 47.2%.
For `CC(=O)N1N=C(c2ccc(Nc3ccnc4cc(Cl)ccc34)cc2)CC1c1ccc(Cl)cc1` (stereo not given), the growth was 59.6%.
The result for `CC1(C)CC2(C)CC(=O)C1C(C(=O)O)C2C(=O)O` (stereo not given) reads 96.4%; that for `Nc1nc2c(nnn2Cc2ccc(Cl)c(Cl)c2)c(=O)[nH]1`, 90.5%; that for `O=C(CC1Sc2ccccc2NC1=O)NNc1cccc(Cl)c1Cl` (stereo not given), 92.2%.
Under `O=C(CSc1nnc(-c2cc(-c3ccccc3)nc3ccccc23)o1)c1ccc(Br)cc1` stands 97.4%.
Take `CCCCCN1C(=O)CCC1=O`: the growth was 98.6%.
The result for `O=C(N/N=C/c1cccc(O)c1O)c1ccccc1` reads 41%.
With `COC(=O)[C@H](Cc1cn(C)cn1)NC(=O)[C@H](Cc1ccccc1)NC(=O)Nc1cc(C(F)(F)F)cc(C(F)(F)F)c1`, the growth was -98.2% [100 µM] (active).
Under `C[C@@H]1CN(c2nc3c(cc2F)c(=O)c(C(=O)O)cn3C(C)(C)C)C[C@H](C)N1` stands 114%; under `Cc1ccc(-c2cc(-c3ccccc3)n(-c3ccccc3)n2)cc1`, 99.4%; under `C#C[C@]1(O)CCC2C3CCc4cc(O)ccc4C3CC[C@@]21C` (stereo not given in full), 38.8%.
For `O=C(O)CNC(=O)C1(N2C(=O)c3ccccc3C2=O)CCCC1`, the growth is 88.2%.
On to `CCCCCCCCCCCCCCCCNC(=O)Nc1ccc2ccccc2c1`, for which the growth was 98.1%.
For `Cc1[nH]cnc1/C=C1\SC(N2CCCCC2)=NC1=O`, the growth was 111%.
As for `COc1cc(C2CC(C3C(=O)N(C)C(=O)N(C)C3=O)=NN2c2cc(Cl)cc(Cl)c2)cc(OC)c1OC` (stereo not given), the growth was 100%.
On to `CCC(=O)Nc1cc2c(cc1Cl)-c1ccccc1C2`, for which the growth is 83.1%.
With `CN1CCC[C@@H]1CCO[C@](C)(c1ccccc1)c1ccc(Cl)cc1`, the growth was 52.3%.
As to `COc1cccc(C2=NN(C(C)=O)C(c3cc(OC)c(OC)c(OC)c3)C2)c1` (stereo not given), the growth was -30.1% (active).
With `c1ccc(CN=C(NCc2ccccc2)NCc2ccccc2)cc1`, the growth was 59.3%.
On to `COc1ccc(-c2nc3sc4c(c3c(=O)[nH]2)CCCCCC4)cc1`, for which the growth was 49.4%.
For `C[C@]12CCC(=O)C=C1CC[C@H]1[C@@H]3C[C@@H](O)[C@](O)(C(=O)CO)[C@@]3(C)C[C@H](O)[C@@]12F`, the growth was 108%.
For `Nc1ccccc1C#Cc1ccccc1C#Cc1ccc(OCCCCCCOc2ccc(C#Cc3ccccc3C#Cc3ccccc3N)cc2)cc1`, the growth is 105%.
As to `O=C1CSC(c2ccccc2Cl)N1c1nnc(Cn2nnc3ccccc32)o1` (stereo not given), the growth is 81.6%.
The result for `Cn1ccnc1C(=O)/C=C/c1ccc(C(=O)Nc2nc3ccccc3[nH]2)cc1` reads -17% (active); that for `Cc1cc(C)c(C(=O)c2cccs2)c(C)c1`, 86.2%; that for `C(=C1c2ccccc2-c2ccccc21)c1ccncc1`, -5.86% (active).
For the compound `CCCCN=C(N)c1ccc(OCCSCCOc2ccc(C(N)=NCCCC)cc2)cc1`, the growth is 65.7%.
Regarding `NS(=O)(=O)c1ccc(-n2nc(-c3ccc(Br)cc3)ccc2=O)cc1`, the growth is 8.35% [100 µM] (active).
Under `O=CN1N=C(c2ccc(Cl)cc2)CC1c1cccc(Nc2ccnc3cc(Cl)ccc23)c1` (stereo not given) stands 1.24% (active); under `CC[n+]1c(/C=C/c2ccc(N3CCCC3)cc2)cccc1/C=C/c1ccc(N2CCCC2)cc1`, -92.7% (active).
As to `O=C(COc1ccc(/C=C2\Cc3ccccc3C2=O)cc1)c1ccc(Cl)cc1`, the growth is 94.5%.
For the compound `Nc1ccc(Oc2c(F)c(F)c(Oc3ccc(N)cc3)c(F)c2F)cc1`, the growth was 89.5%.
For `COc1ccc(-c2nnc3c4[nH]cnc4ncn23)c(OC)c1`, the growth was 39.2%.
With `N#Cc1c(NC(=O)c2ccco2)[n+]([O-])c2cc(Cl)c(Cl)cc2[n+]1[O-]`, the growth is 103%.
